The source of these data is ChEMBL document CHEMBL4513216, “Probing the Open Global Health Chemical Diversity Library for Multistage-Active Starting Points for Next-Generation Antimalarials” (ACS Infect Dis, 2020).

About 8,600 (12%) of roughly 69,000 compounds showed an effect of 50% or more. The sample holds strong results, similar compounds and a random draw of the others, so the mix is not that of the screen.

For this assay, the system named is Plasmodium berghei. The experiment in a line: Screen against P. berghei liver stage (PbLuc), transformed with Luciferase, at 10uM. The conditions noted are these: tested at 10 uM. Type of assay: functional, HepG2.
Consider `COCCNc1ncc(-c2cc(C)no2)c(-c2ccco2)n1`, for which the INHIBITION is listed as 47.4%.
Turning to `CN(Cc1ccc(OC(F)F)cc1)C(=O)CS(=O)(=O)c1ccc(Cl)cc1`, the INHIBITION is 34.7%.
The same measure for `COCCN(Cc1ccccc1)C(=O)c1cnn(C)c1C`: 81.5%; for `O=C(c1c(O)cnc2ccccc12)N1CCN(CC(F)F)CC1`: -32.1%; for `O=c1[nH]c2cn(-c3cccc(Cl)c3)c(=O)n2[nH]1`: -14.9%.
Next, `CCc1ccc(CNc2cc(-c3ccoc3C)nn2CCO)o1`: 54.4%; `Cc1cc(C)n2ncc(CN3C[C@@H](O)[C@H](Oc4ccccc4)C3)c2n1`: -5.71%.
Turning to `CC1CCN(C(=O)[C@@H]2C[C@H]3OCC[C@H]3N(Cc3ccoc3)C2)CC1`, the INHIBITION came out at 59%.
`CCc1ocnc1C(=O)N1CCCC(n2nc(C)nc2C)C1` (stereo not given): the INHIBITION was 11.715%.
The same measure for `Cn1ccc2c(NC(=O)Cn3ncc4c(c3=O)CCCCC4)cccc21`: 6.29%; for `CN1CCC(N(CCc2ccccc2)C(=O)c2ccc(C#N)cc2)CC1`: 53.1%.
The same measure for `CCOC(=O)CNc1nc(C(C)(C)C)nc2c1cnn2C`: 51.3%.
For the compound `O=c1c(Cc2ccccc2)c(O)ccn1Cc1cccs1`, the INHIBITION amounted to -23.5%.
The same measure for `Cc1n[nH]c(C)c1Sc1ccccc1NC(=O)N1CCCC(C(N)=O)C1` (stereo not given): -24%.
Regarding `O=C(N1CCOCC1)[C@@]12CCO[C@@H]1CCN(Cc1ccccc1F)C2`, the INHIBITION is recorded as 36.3%.
Next, `CCC(=O)N1CCCN(c2cncc(-n3nc(C)cc3C)n2)CC1`: 13.2%; `CC1CCN(C(=O)[C@H]2C[C@@H]3CCN(CC4CCOCC4)C[C@@H]3O2)CC1`: 24.9%.
The same measure for `O=C(Nc1cccc(OCc2ccc(F)cc2)c1)C1COCCO1` (stereo not given): 10.3%.
In the case of `COc1ccc(C2=CCN(C(=O)CN(C)CC(C)C#N)CC2)cc1` (stereo not given), the INHIBITION is on record as 46.5%.
Regarding `Cc1ccc(C(=O)N2C[C@H]3CCC[C@@]3(COCc3ccncc3)C2)cn1`, the INHIBITION is reported as 43.9%.
Next, `Cc1nc(-c2ccccc2)n(CC(=O)NC(C)C)n1`: 31.2%; `Cc1ccc(C)c(CSc2nnc([C@@H](N)C(C)C)o2)c1`: 34.5%; `CS(=O)(=O)N[C@@H]1COC[C@@H]2CN(Cc3ccco3)C[C@@H]21`: 18.4%.
Consider `COCCN1CCc2cc(C(=O)N(C)C)c(NCC3CC3)nc2CC1`, for which the INHIBITION is -27.9%.
Consider `O=C(c1cnccn1)N1CCCC2(CCN(Cc3ccc(F)cc3)C2)C1` (stereo not given), for which the INHIBITION is reported as 8.03%.
The same measure for `COc1ncc(CN(CCN(C)C)Cc2ccc(C)s2)cn1`: 63.8%; for `Cn1cc(-c2nc(CN3CCN(CCO)CC3)cs2)cn1`: -0.847%; for `CS(=O)(=O)N1CC[C@@H]2OC(COCC(=O)N3CCCC3)CC[C@@H]21` (stereo not given in full): -8.94%.
Next, `CC(C)Cc1nnc2sc(-c3cc(C(C)C)n[nH]3)nn12`: 46.6%; `CCN1Cc2cc3c(cc2NCCC1=O)OCO3`: 64.6%; `NC(=O)C1CCN(c2cncc(-n3cccn3)n2)CC1`: 48.3%.
Turning to `COCc1nn(C(C)C)c2c1CCN(Cc1ccc(C)o1)C2`, the INHIBITION came to 58.8%.
For the compound `CC(C)(C)S(=O)(=O)CCNC(=O)c1ccc2ccccc2c1`, the INHIBITION turned out to be -35.8%.
Turning to `Cc1nn(C)c2c(=O)n(Cc3ccc(C#N)cc3)nnc12`, the INHIBITION was determined as 8.15%.
With `CC(=O)Nc1nc(C(=O)Nc2ccc(F)cc2)cs1`, the INHIBITION is on record as 31.1%.
As to `CCC(C)Nc1ccc2c(c1)C1(CCOCC1)C(=O)N2c1ccccc1` (stereo not given), the INHIBITION is reported as 10.5%.
Regarding `CCc1nc(CC)n(CC(=O)NCc2cccc(C)c2)n1`, the INHIBITION is listed as 13%.
Take `COCc1nc(N2CCC(CCO)CC2)c2cnn(C)c2n1`: the INHIBITION worked out at 14.3%.
Regarding `COC(C(=O)N1CCCN(Cc2cscn2)CC1)c1ccccc1` (stereo not given), the INHIBITION was 54.3%.
As to `Cc1cc(C)n(CC2CCCCN2C(=O)c2ccc3[nH]nnc3c2)n1` (stereo not given), the INHIBITION was 20.9%.
As for `CN(C)C(CNC(=O)c1nc(N2CCCC2)ncc1Cl)c1ccco1` (stereo not given), the INHIBITION is listed as 26%.
As to `CC(C)CC(NCc1ccsc1)c1ccccn1` (stereo not given), the INHIBITION is given as 44.6%.
The same measure for `CCOCCN1CCN(CCOC)CC1C` (stereo not given): 11.4%.
As to `OCCN1CCN(Cc2coc(-c3cccc(F)c3)n2)CC1`, the INHIBITION is reported as 48.4%.
On to `O=C1[C@H]2CN(Cc3ccncc3)C[C@H]2CN1c1ccsc1`, for which the INHIBITION was 15.9%.
The same measure for `CCCc1nc(C)c(CNc2nc(C)nc3onc(C)c23)s1`: 81.4%; for `CS(=O)(=O)CCSc1nnc(Cc2ccccc2F)o1`: 52.6%.
Turning to `Cc1ccc(C2CSCCN2CCS(C)(=O)=O)cc1` (stereo not given), the INHIBITION is recorded as 34%.
Next, `Cc1nn(C)c(N(C)C)c1CNCc1ccc(OCCN(C)C)cc1`: 27.6%; `CC(C)N(Cc1ccc(C#N)cc1)C(=O)NCCNc1ncccn1`: 55.1%.
For the compound `CC(C)CNc1cc(-c2c[nH]nc2C2CCN(C(=O)C3CC3)C2)ccn1` (stereo not given), the INHIBITION was determined as 86%.
The same measure for `O=C(Cc1ccccc1F)N1C[C@@H]2COC[C@]2(COc2cccnc2)C1`: 39.2%; for `CNC(=O)c1ccc(CNC(=O)c2ccc(Cl)cc2F)cc1`: -8.675%.
For `COc1cccc(CNC(=O)CCNS(=O)(=O)c2ccc(C)cc2)c1`, the INHIBITION is -31.3%.
The same measure for `CC(C)C(N)C1=NC(=C2N=CN=N2)NO1` (stereo not given): 8.11%.
Take `c1cncc(CO[C@H]2CO[C@@]3(CCN(Cc4ccoc4)C3)C2)c1`: the INHIBITION was -0.79%.
On to `CC(=O)NCC(=O)N1CCOC(c2cccc(N)n2)C1` (stereo not given), for which the INHIBITION is -24.4%.
`O=C(O)c1cc(N2C[C@H](NC(=O)C3CCOCC3)[C@@H](C3CC3)C2)ccn1`: the INHIBITION is recorded as 3.68%.
The same measure for `COc1ccc(CC(=O)N2CCCC(c3cc(C)[nH]n3)C2)cc1` (stereo not given): 28.62%; for `COCc1ncc(CN2CCC3(CCNCC3)CC2)cn1`: 18.5%; for `CN(C)c1ccc(C(=O)N2CCCN(Cc3cscn3)CC2)nn1`: -31.8%.
As to `Cc1nccn1C1CCCN(C(=O)COC2CCCC2)C1` (stereo not given), the INHIBITION turned out to be 39.735%.
On to `N#Cc1cccnc1N1CCC(OCc2ccccc2)CC1`, for which the INHIBITION is 18.9%.
For `O=C(c1cnccn1)N1CCOC2(CCCN(c3ncccc3F)C2)C1` (stereo not given), the INHIBITION is 39.5%.
Regarding `CCNC(=O)CNC(=O)c1ccn(S(=O)(=O)c2ccc(C)cc2)c1`, the INHIBITION is 2.69%.
As to `O=c1[nH][nH]cc1-c1ccnc(NCCc2ccc(F)cc2)n1`, the INHIBITION came to 20.4%.
In the case of `COc1ccnc(N2CCN(Cc3ncc(-c4ccccc4)o3)CC2)n1`, the INHIBITION stood at 56%.
The same measure for `CNC(=O)NC(C)c1nc(-c2ccccc2)c[nH]1` (stereo not given): -51.8%.
On to `Cc1nc(CN2CCC3(CCCN(C(=O)c4cnccn4)C3)C2)cs1` (stereo not given), for which the INHIBITION worked out at -2.46%.
As for `O=C(NCc1ccccc1F)N1CCCCC1C1OCCO1` (stereo not given), the INHIBITION is on record as -6.88%.
`CC(C)n1cc(CN2CCCN(C(=O)COC3CCCC3)CC2)cn1`: the INHIBITION was 45.7%.
With `CCN(CC)S(=O)(=O)NCC1COc2ccccc2O1` (stereo not given), the INHIBITION was found to be 36.9%.
As to `Cc1nn(CCO)c(C)c1CNC1CCCCc2ccccc21` (stereo not given), the INHIBITION is 17.8%.
Regarding `COc1ccc(CN2C[C@@H]3COC[C@@H](N4CCN(C)CC4)[C@@H]3C2)cc1`, the INHIBITION amounted to 68.4%.
In the case of `c1ccc(C(Cn2cccn2)Nc2cnccn2)cc1` (stereo not given), the INHIBITION turned out to be 31.2%.
Next, `CN(C)c1cc(C(=O)Nc2ccccc2C(=O)NC(C)(C)C)ccn1`: 7.4%.
Regarding `C1CCC(NCCN2CCOCC2)C1`, the INHIBITION was determined as 5.41%.
For `CC(C)(C)CCNc1nccc(-c2c[nH][nH]c2=O)n1`, the INHIBITION came to 57.5%.
Take `Cc1cccc(Nc2noc3c2CN(C(=O)c2ccn(C)n2)CC3)c1C`: the INHIBITION is on record as -14.225%.
For `CC(c1nc(C2CC2)no1)N1CCN(CCc2ccncc2)CC1` (stereo not given), the INHIBITION was -45.9%.
As to `CC1CCC(NCCNC(=O)c2cccs2)CC1` (stereo not given), the INHIBITION amounted to 5.11%.
Take `COCCN(Cc1sccc1C)Cc1nccn1CCOC`: the INHIBITION was 16.9%.
The same measure for `CN(C)S(=O)(=O)N1CC[C@]2(C[C@H](OCc3ccccn3)CO2)C1`: 57.1%; for `CC(C)N(C)Cc1nnc2n1CCCN(c1ncccn1)C2`: 29.5%; for `C1CC(N2Cc3nnn(CC4CC4)c3C(COCC3CC3)C2)C1` (stereo not given): 67.3%.
For `NC(=O)CNC1(c2ccc(Br)cc2)CCOCC1`, the INHIBITION came out at 19.4%.
The same measure for `CN1CCC/C1=N\S(=O)(=O)c1ccc(NC(=O)Cc2cccs2)cc1`: -6.14%; for `OCC1CCCCN1CCn1ccnc1-c1nc2ccccc2[nH]1` (stereo not given): 38.8%; for `CNC(=O)C(C)CN(C)C(=O)Nc1cc(F)cc(Br)c1` (stereo not given): 83.3%.
Turning to `Cn1ccc(C(=O)N2CCN(Cc3ccccc3F)CC2)cc1=O`, the INHIBITION was -57%.
Next, `Cc1nn(COc2cccc(F)c2)c(C)c1NC(=O)C1CC1`: 46.6%; `O=C(c1cnc2c(c1)CCC2)N1CCCC(CO)(CC2CC2)C1` (stereo not given): 68.4%.
Consider `CCC(NC(=O)c1cc(OC)c2c(c1)OCCO2)c1cccs1` (stereo not given), for which the INHIBITION is listed as 24.3%.
`CN(C)S(=O)(=O)N1CCCC1c1cccc(-n2ccnc2)n1` (stereo not given): the INHIBITION stood at 33.7%.
The same measure for `O=C(Cc1cccc(F)c1)N1CCc2ncnc(N3CCCC3)c2CC1`: -13.9%.
For the compound `OCC1(O)CCN(Cc2noc(-c3ccccc3)n2)CC1`, the INHIBITION is listed as 20.3%.
With `CCc1nc(C2CCCN2Cc2cc(C)nc3ccccc23)no1` (stereo not given), the INHIBITION worked out at 60.75%.
On to `O=C(NCc1ccncc1)c1ccc(Cl)cc1F`, for which the INHIBITION was -3.95%.
Turning to `COc1coc(CN2CCCC(CCc3ccc(F)c(F)c3)C2)cc1=O` (stereo not given), the INHIBITION is 63.6%.
The same measure for `CN(Cc1ccsc1)C(=O)c1cccc(S(=O)(=O)NCC2CCCO2)c1` (stereo not given): 23.4%.
For `COc1cccc(Cc2nnc(SCCS(C)(=O)=O)o2)c1`, the INHIBITION was found to be 49.1%.
Turning to `Cc1nn(C)c2c(NCc3ccccc3F)nc(C3CC3)nc12`, the INHIBITION turned out to be 75.1%.
For `CCOCCCn1c(NC(=O)c2cc(C)no2)nc2ccccc21`, the INHIBITION came out at 5.7%.
On to `COCCNC(=O)c1ccc(NCc2csc(C)n2)cc1Cl`, for which the INHIBITION is listed as 16%.
`CC(=O)c1ccc(C(=O)N2C[C@H]3CC[C@@H](C2)N(Cc2ccccc2)C3)s1`: the INHIBITION was -52.1%.
